The structures appear in SMILES notation. About 3,100 (0.86%) of roughly 360,000 compounds were called active. Only a selection was taken, and actives are over-represented in it overall. A number with no mark means an inactive call.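 Rule for the calls: active = at least 50% inhibition at 5 µM, scaled per plate between neutral and stimulator controls; inactive = the rest.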

This experiment in a line: inhibitors of PAF-induced NF-kB signaling, primary screen, cell-based, GFP fluorescence, uHTS (AID 588850).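 Note: PAF is a Pseudomonas aeruginosa culture filtrate used as stimulus; plate controls were PAF-stimulated DMSO wells for no effect and unstimulated DMSO wells for full effect.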 Particulars: KKLEB NF-kB-GFP reporter, GFP fluorescence overnight, at 5 µM, hits give high values.
Take `C[C@@H]1C[C@@H]2O[C@H]2/C=C\C=C\C(=O)Cc2c(Cl)c(O)cc(O)c2C(=O)O1`: the inhibition is 60.3% (active).

On to `c1nnc2c3c4c(sc3ncn12)CCC4`, for which the inhibition is 59% (active). Then `COc1cc(/C=N/Nc2ccc(C)cc2)cc(Br)c1O`, with -27.2%; and `Cc1ccc(-c2nn(-c3ccccc3)cc2/C=C2\SC(=S)N(CCCCCC(=O)O)C2=O)o1`, with 53.8% (active); and `Cc1ccc(S(=O)(=O)CCC(=O)Nc2nnc(CC(C)C)s2)cc1`, with 8.1%. Then `COc1ccccc1N1CCN(C(=O)c2ccc(NC3=NC4CS(=O)(=O)CC4S3)cc2)CC1` (stereo unspecified), with -7.3%. With `O=C(N/N=C/c1cc(Br)c(O)c([N+](=O)[O-])c1)C(O)(c1ccccc1)c1ccccc1`, the inhibition is -3.5%.

For the compound `Cc1ccc(C(=O)OCC(=O)NCc2cc(C)c(O)c(C)c2)cc1S(=O)(=O)N1CCCCC1`, the inhibition was -0.3%. Then `Cc1cc(OCCCC(=O)Nc2cc(S(=O)(=O)N3CCOCC3)ccc2N2CCOCC2)ccc1Cl`, with 7.1%; and `Cc1cccc(NC(=O)Cn2cc(C(=O)c3ccco3)c3ccccc32)c1`, with -7.8%.

Take `CCN1C(=O)c2cccc3c(S(=O)(=O)Nc4ccccc4O)ccc1c23`: the inhibition is -71.5%. Then `O=C(Nc1nnc(S(=O)(=O)N2CCCCCC2)s1)c1cccc(Br)c1`, with 57% (active); and `COC(=O)c1ccc(NC(=O)CSc2nncn2-c2cccnc2)cc1`, with -0.4%; and `Cc1cccc(C)c1NC(=O)C(Cl)C(=O)c1ccccc1` (stereo unspecified), with -23.4%. To `O=C(Nc1ccn(Cc2ccccc2)n1)c1n[nH]c([N+](=O)[O-])c1Cl` belongs -15.6%; to `Cc1cccc(C)c1NC(=S)N(Cc1cccnc1)Cc1ccccc1Cl`, -1.1%. As to `CCOC(=O)c1nnn2c3ccccc3c(=O)n(C)c12`, the inhibition is -25.2%. To `CC(NS(=O)(=O)c1ccccc1)c1n[nH]c(=S)n1-c1ccccc1` (stereo unspecified) belongs -11.4%; to `S=C(Nc1cccnc1)Nc1ccccn1`, -6.9%. For `CC1(C(=O)Nc2cccc3c2CCCC3)CCN1C(=O)CCc1ccc(Cl)cc1Cl` (stereo unspecified), the inhibition is -16%.

In the case of `COc1ccc(/C(N)=N/OC(=O)Cc2ccccc2)cc1`, the inhibition is -28%. Then `O=C(CCc1ccc(O)cc1)NN=Cc1cc(Br)ccc1O`, with -5%; and `C=CCc1cc(S(=O)(=O)c2ccc(O)c(CC=C)c2)ccc1O`, with 60.6% (active); and `CCOC(=O)C1=CC[C@@H](c2ccncc2)N(S(=O)(=O)c2ccc(C)cc2)C1`, with 2.5%. Then `O=C(CCCCCCCC(=O)N1CCCCC1)N1CCCCC1`, with -8.3%; and `COc1ccc(CNc2nccs2)cc1`, with -5.6%; and `CCN(CC(=O)Nc1cc(Cl)ccc1C)C(=O)CSCc1ccc(C)cc1`, with -25.2%. Then `O=C(CNC(=O)OCc1ccccc1)Oc1cc2oc(=O)cc(-c3ccccc3)c2cc1Cl`, with 72.8% (active); and `CC(=O)c1cccc(NC(=O)C2CCN(C(=O)c3ccccc3Cl)CC2)c1`, with 4.3%.

Regarding `COCOCCn1cc(CN2CCS(=O)(=O)N(Cc3ccc(-c4cccc(N(C)C)c4)cc3)C(CC(C)C)C2=O)nn1` (stereo unspecified), the inhibition was 6.3%. To `CC(C)OC(=O)c1ccc(NCc2cc(O)ccc2O)cc1Cl` belongs 86.3% (active).

As to `NC(=O)CSc1nnc(-c2cccc(S(=O)(=O)N3CCOCC3)c2)o1`, the inhibition is -5.1%. For the compound `Cc1[nH]c(=O)c(C(=O)/C=C/c2ccccc2)c2c1CCCC2`, the inhibition is 51.1% (active). On to `Cc1cc(C)c(-c2csc(NC(=O)CCCc3nc4ccccc4c(=O)[nH]3)n2)c(C)c1`, for which the inhibition was -12.5%.

Turning to `COc1ccc(CNC(=O)C[C@H]2C[C@H](C(=O)N3CCOCC3)[C@@]3(CCC4CCCC4)c4[nH]c5ccc(Cl)cc5c4CCN3C2=O)cc1OC`, the inhibition was 8.2%. To `Cc1ccc(Cc2c(-c3ccccc3)nc3ccc(Cl)cn23)cc1` belongs 20.8%; to `NC1=CC(=O)C(=O)c2cccnc21`, 92.2% (active).

For `CCCN(CCC)C(=S)Nc1cc(C(=O)OC)ccc1C(=O)OC`, the inhibition was 10.8%. Then `Clc1ccc2c(c1)C1=C(C(c3ccncc3)O2)C(c2ccc(Br)cc2)n2ncnc2N1` (stereo unspecified), with 52.7% (active). `Fc1ccc(Nc2nnns2)cc1`: the inhibition is -11.2%.

Take `NS(=O)(=O)c1cccc(NC(=O)COC(=O)c2cc([N+](=O)[O-])ccc2N2CCCC2)c1`: the inhibition is 5.8%. On to `CN(CCc1ccccn1)S(=O)(=O)c1ccc2c3c(cccc13)C(=O)N2`, for which the inhibition is 5.4%. To `COc1ccc(-c2cc(C(F)(F)F)nc(S(C)(=O)=O)n2)cc1OC` belongs 90.7% (active); to `Cc1nn2c(c1-c1ccccc1)N=C(c1ccco1)CC2c1ccccc1` (stereo unspecified), -5.8%.

On to `CCCCn1c(N)c(N(CC(C)C)C(=O)c2ccc(Br)o2)c(=O)[nH]c1=O`, for which the inhibition is -29%. Turning to `Cc1nnc(NC(=O)Nc2ccc(Cl)c(Cl)c2)s1`, the inhibition is 83.2% (active). To `O=Cc1c(NCCc2cccc(F)c2)c2ccccc2[nH]c1=O` belongs 5%; to `CN(C)C(=O)Cn1c(=O)n(S(=O)(=O)c2ccccc2)c2ccccc21`, 5.9%; to `Cc1ccc(S(=O)(=O)N2C[C@H]3n4c(=O)ccc(=O)n4C[C@H](OC(=O)NC4CCCC4)[C@@]3(O)C2)cc1`, -0.9%.

`O=C1c2ccccc2NC(c2ccccc2O)N1NS(=O)(=O)c1ccccc1` (stereo unspecified): the inhibition was -6.3%. Then `CC(=O)N1CCC(C(=O)OCc2ccc(Cl)cc2)(c2ccccc2)CC1`, with -6.8%; and `Cc1noc(C)c1C(=O)N1CCC1(C)C(=O)NS(=O)(=O)c1ccc(C#N)cc1` (stereo unspecified), with 1.8%; and `O=C(NC1=CC(=O)c2ccccc2C1=O)c1ccccc1`, with 84.9% (active).

Turning to `COc1ccc(-c2ccc(CN3C(CC(C)C)C(=O)N(Cc4cn(CC5CCCCC5)nn4)CCS3(=O)=O)cc2)cc1` (stereo unspecified), the inhibition is 41.4%. Consider `COc1cc(C(C(=O)NC2CCCC2)N(Cc2ccccc2)C(=O)c2snc(C(N)=O)c2N)ccc1O` (stereo unspecified), for which the inhibition was -3.3%.

For `CC(Oc1ccc2c(-c3ccccc3)cc(=O)oc2c1)C(=O)NC(Cc1c[nH]c2ccccc12)C(=O)O` (stereo unspecified), the inhibition was -11.2%. Then `CC(=O)c1cccc(-c2cnc3c(NC=O)cc(-c4ccc(N(C)C)cc4)cn23)c1`, with 29.8%; and `CCN(C(=O)CSc1nnnn1-c1ccccc1OC)C1CCS(=O)(=O)C1` (stereo unspecified), with 6%.

`CN(C)CCN1CCN(c2cc(-c3cccc(Cl)c3)nc3ccnn23)CC1`: the inhibition is 7.8%. To `CCOC(=O)c1c(-c2ccccc2)oc2cc(Br)c(O)c(C=O)c12` belongs 68.5% (active); to `CCOC(=O)C1(CCOC)CCN(Cc2cc3ccccc3s2)CC1`, 11.7%.

As to `CC(=NNC(N)=O)C1CC2CCC1CC2` (stereo unspecified), the inhibition was 0.5%. As for `OCCNCCOc1ccc(Cl)c(Cl)c1`, the inhibition is -8.5%. Regarding `O=C1OC(Oc2ccc(Br)cc2)(c2ccccc2)c2ccccc21` (stereo unspecified), the inhibition is 50.3% (active). To `COc1cc(C(=O)NCCOC(=O)c2cccc(N(C)C)c2)cc(OC)c1OC` belongs 3.4%. To `NC(=O)c1ncn([C@@H]2O[C@H](CNCc3cnc(N4CCOCC4)s3)[C@@H](O)[C@H]2O)n1` belongs -11.1%; to `COc1cccc(NC(=O)COC(=O)c2ccc3ccccc3n2)c1`, 3.6%; to `O=C(CNC(=O)N1CC(=O)Nc2ccccc21)Nc1ccc(Br)cc1F`, -4.5%. Then `CC(=O)N1c2ccc(S(=O)(=O)NCCC(=O)N(C)C3CCCCC3)cc2CC1C` (stereo unspecified), with 3.2%; and `Clc1ccc(Cn2ncc3c(NCc4cccnc4)ncnc32)cc1`, with -7.9%. Regarding `Cc1cccc(CN2CCC(CNC(=O)Nc3ccc(F)c(Cl)c3)CC2)c1`, the inhibition was -7.6%. To `Cc1ccc(C(=O)N/C(=C\c2cccs2)C(=O)NCCc2ccccn2)cc1C` belongs 5.1%; to `NC1=NOC(=O)C1C1CCCCC1` (stereo unspecified), 25.2%; to `O=C(Nc1ccc(F)cc1)Nc1nnc([C@H]2C[C@H](O)[C@@H](CO)O2)s1`, 8%. Then `Cc1ccc2nc(-c3ccco3)c(Cc3cccc(Cl)c3)n2c1`, with 2.7%; and `CCOc1c(Nc2cccc(Cl)c2)c(=O)c1=O`, with -0.1%.

Regarding `O=C(NC1(C(F)(F)F)N=C2SCCN2C1=O)c1ccco1` (stereo unspecified), the inhibition was 3.6%.

As to `COc1ccc(NC(C(=O)Nc2cccc(C(C)=O)c2)c2ccccc2)cc1` (stereo unspecified), the inhibition is -4.2%. As to `O=C(CSc1nc(C2CC2)nc2ccccc12)Nc1ccc2c(c1)OCCO2`, the inhibition is 42.7%. Then `COc1ccc(C2=Nn3c(nnc3-c3ccccc3OC)SC2)cc1OC1CCCC1`, with 68.4% (active). On to `O=C(CC(O)(C(F)(F)F)C(F)(F)F)Nc1ccc(Cl)c(Cl)c1`, for which the inhibition was 62.4% (active). To `CCCc1nc(N)nc2c1C(=O)CC(C)(C)C2` belongs 16.2%; to `CCCN1C(=O)C(Cc2nc3ccccc3c(=O)n2-c2ccccc2)c2cc(C)ccc21` (stereo unspecified), -39%. Then `CCOC(=O)c1ccc(S(=O)(=O)N(CCO)Cc2cc3cc(OC)c(OC)cc3[nH]c2=O)cc1`, with -25.3%; and `O=[N+]([O-])c1ccc(Oc2ccc(F)cc2Br)c2ccncc12`, with 65% (active). To `Cc1cc(C)c(S(=O)(=O)c2cc(F)ccc2C)c(=O)[nH]1` belongs -12.1%; to `CCOCCCNC(=O)c1ccc(CS(=O)(=O)c2cccc(C(F)(F)F)c2)o1`, -2.1%. With `COc1ccc(CCNc2ncnc3nc[nH]c23)cc1OC`, the inhibition is 14.3%.

In the case of `O=C(CSc1ncnc2scc(-c3ccccc3)c12)NCc1ccc2c(c1)OCO2`, the inhibition is 13.3%.

For `Cc1ccc(NC(=O)CN(C)C(=O)COC(=O)c2nccnc2N)cc1`, the inhibition is -12.4%.

With `S=c1[nH]nc(-c2ccco2)n1/N=C/c1ccc(Br)s1`, the inhibition was 5.5%.

One may read the inhibition as the change of the read-out against control, counted positive when it falls.

The values above are taken from PubChem BioAssay AID588850 (Sanford-Burnham Center for Chemical Genomics, 2011).
